The source of these data is article PMC7819943, “Rice protein-binding microarrays: a tool to detect cis-acting elements near promoter regions in rice”.

In all, about 39,000 sequences were measured (“fluorescence intensity (a.u.)”: median about 4,300, highest 2% from about 39,000 on). This excerpt belongs to a sample that is enriched for the highest values.

In the assay the target is T1, OsSMF1 (Oryza sativa, UniProt Q6ZLB0 1-436).
T1 sequence: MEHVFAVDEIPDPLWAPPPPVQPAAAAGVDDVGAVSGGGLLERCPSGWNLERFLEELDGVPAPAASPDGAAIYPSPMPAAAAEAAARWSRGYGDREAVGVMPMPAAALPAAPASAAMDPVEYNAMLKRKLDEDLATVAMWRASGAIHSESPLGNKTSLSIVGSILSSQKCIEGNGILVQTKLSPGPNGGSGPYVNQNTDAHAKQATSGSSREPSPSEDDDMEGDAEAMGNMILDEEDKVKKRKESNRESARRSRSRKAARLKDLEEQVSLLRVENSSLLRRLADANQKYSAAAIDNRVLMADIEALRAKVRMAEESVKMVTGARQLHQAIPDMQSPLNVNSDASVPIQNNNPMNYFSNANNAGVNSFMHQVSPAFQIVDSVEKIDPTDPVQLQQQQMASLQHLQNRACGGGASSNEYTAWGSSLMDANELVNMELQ
Put plainly: protein-binding microarray (RPBM); PBS, 2% BSA, 51.3 ng/ul salmon testes DNA, 50 uM zinc acetate, 200 nM TF, 25 C, 1 h; high values mean tight binding. The settings on record: protein: recombinant; tags: N-terminal polyhistidine and DsRed monomer fusion (pET32a); chain copies: 2; label: CyDye5-dUTP incorporated in the synthesized complementary strand; 3' TTTTT single-stranded linker to array surface; dsDNA, one strand shown. The method in brief:
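Transcription factors, each fused N-terminally to a polyhistidine tag and DsRed, were expressed in E. coli BL21-CodonPlus and purified on Ni–NTA. A custom Agilent array was made double-stranded by primer extension with Cy5-dUTP and blocked with 2% BSA. It was incubated with 200 nM protein in PBS, 2% BSA, salmon testes DNA and 50 µM zinc acetate at 25 °C for 1 h, then washed. The binding signal is per-feature fluorescence intensity (arbitrary units) read on an Axon 4000B scanner.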
For the sequence “TCCAGATCTTGGCGCCGCCGGATCCCGTCAGTCTCCACAACGGAGTCACCTAGTGCAG”, the binding signal is 48300 fluorescence intensity (a.u.).

On to “CGCGGATCGGCCGCGAGGCGCACGTGGACATCACCACCAACGGAGTCACCTAGTGCAG”, for which the binding signal is 4220 fluorescence intensity (a.u.).

Turning to “CGGAGACGGGAGGCGAGGCGAGCGGCGCCGCGGAACGGGACGGAGTCACCTAGTGCAG”, the binding signal is 18600 fluorescence intensity (a.u.).

In the case of “TCACATGATGTCTTGGATGTTGTGTAGAAATTCTCTTTCCCGGAGTCACCTAGTGCAG”, the binding signal was 3560 fluorescence intensity (a.u.).

With “CATTTCATATCAGAAGTGTGATCACTGTAACCCGCGGCGCCGGAGTCACCTAGTGCAG”, the binding signal is 64500 fluorescence intensity (a.u.).

For the sequence “TGTGTACGTCACATCCTAATTAACATCAACTTGATAAAATCGGAGTCACCTAGTGCAG”, the binding signal was 7900 fluorescence intensity (a.u.).

As to “CTCTTGACCAGCCGAGCGCACCGTCATCAGGCTACATCTCCGGAGTCACCTAGTGCAG”, the binding signal is 5290 fluorescence intensity (a.u.).

As to “GGCTTCGGCCAGCTAGCCGCCACGTCTCCGCCGGTTTTAACGGAGTCACCTAGTGCAG”, the binding signal was 8270 fluorescence intensity (a.u.).

For “AAGAGATCCTTGTGTTTCGGAAGAATTTTGGTTGGTGTATCGGAGTCACCTAGTGCAG”, the binding signal is 23500 fluorescence intensity (a.u.).

In the case of “GGCAGGACGGCAGGAGGCCTGTTCGCTTGAGGTGTCTAGCCGGAGTCACCTAGTGCAG”, the binding signal is 39800 fluorescence intensity (a.u.).

Consider “GCATGCGGGATAGGAGCTTGACTAGCATGACGAGGCAGAACGGAGTCACCTAGTGCAG”, for which the binding signal is 5890 fluorescence intensity (a.u.).

For “GGTTGGTATTAACCGCTGATGGTGAATGCCAACCTCAGAACGGAGTCACCTAGTGCAG”, the binding signal was 51200 fluorescence intensity (a.u.).

As for “AGCTAAAATAAACTTTACCAAATTTTGGCAATGCCAAAATCGGAGTCACCTAGTGCAG”, the binding signal is 51800 fluorescence intensity (a.u.).

Consider “GTGCGTTGTGTGGTTGGTTGGTCAGTGTCTGGGTGGTCACCGGAGTCACCTAGTGCAG”, for which the binding signal is 26000 fluorescence intensity (a.u.).

Consider “GAAAATTTGAGCAAAATTTAGTTGAATTTGAACAAATATTCGGAGTCACCTAGTGCAG”, for which the binding signal was 6670 fluorescence intensity (a.u.).

As to “AACCGAATCCAATCGAGCTCAGGACGAGGCGGAGGAGGAGCGGAGTCACCTAGTGCAG”, the binding signal was 42900 fluorescence intensity (a.u.).

Turning to “CTGTCCATTGATCTGTCCCTGGCAGCGACGTGACGTCCCACGGAGTCACCTAGTGCAG”, the binding signal is 4890 fluorescence intensity (a.u.).

As to “AGAGAAAGGAAGGGAAGAGAGAGGGTGATGACGTGGCGACCGGAGTCACCTAGTGCAG”, the binding signal was 35600 fluorescence intensity (a.u.).

Consider “CCTTTTCCGCTTTAAAACACCACACAGTGACACACACACCCGGAGTCACCTAGTGCAG”, for which the binding signal was 5500 fluorescence intensity (a.u.).

In the case of “CGACTCAAAGATAAATGATATGTCATCGGCACCTAGCCGACGGAGTCACCTAGTGCAG”, the binding signal is 4200 fluorescence intensity (a.u.).

As for “AATGTCCCATCTTTCGTGTGTAAGGCACGTTAGTCTCAGGCGGAGTCACCTAGTGCAG”, the binding signal is 4290 fluorescence intensity (a.u.).

In the case of “GTGCGGATGGGGAGGTGTGGTGGAAGGGTGGACAGTGGAGCGGAGTCACCTAGTGCAG”, the binding signal was 3410 fluorescence intensity (a.u.).

As to “AGTAGTATTGGCTTGGGGTGTTGCCACGTCATCACCTGGTCGGAGTCACCTAGTGCAG”, the binding signal was 55000 fluorescence intensity (a.u.).

As to “AAGAGGATGGCTGGGAGGATGACATGTGGAGCCCACATGGCGGAGTCACCTAGTGCAG”, the binding signal is 4450 fluorescence intensity (a.u.).

As to “GGTCTGGCGATGGAGCCTCCCGCCGGAGACGCCGCGCCGTCGGAGTCACCTAGTGCAG”, the binding signal was 3540 fluorescence intensity (a.u.).

Turning to “TAAGATGGAGGAGGCGAGGAGAGTTGCGTAGGATGGAGTGCGGAGTCACCTAGTGCAG”, the binding signal was 3880 fluorescence intensity (a.u.).

As to “TTGTCCATCAATGGAGATGATGATGCCATGATCAAATGATCGGAGTCACCTAGTGCAG”, the binding signal is 3370 fluorescence intensity (a.u.).

Regarding “CACGTAAGCGTCACGTCAATGCCACGTGGGACGGTGACCTCGGAGTCACCTAGTGCAG”, the binding signal was 27900 fluorescence intensity (a.u.).

For “TACTTAGTAGCTAGGAGCTATATTGGTTGGAAAGGAGCGCCGGAGTCACCTAGTGCAG”, the binding signal is 51200 fluorescence intensity (a.u.).

With “ACGGCGACAGCGTGGAGCTCCACGACGGCAGCGACGTCGGCGGAGTCACCTAGTGCAG”, the binding signal was 3590 fluorescence intensity (a.u.).

In the case of “AAATCTCTCTCCACCCTTTCAGCGCGCCACGTGTCCCACACGGAGTCACCTAGTGCAG”, the binding signal is 18900 fluorescence intensity (a.u.).

Regarding “GCACCAGCCAGTCAGCCCACCATTTCAAACGCCACACTCACGGAGTCACCTAGTGCAG”, the binding signal is 60800 fluorescence intensity (a.u.).

With “TGTGGAGTCCACGTGGGACTTAGCCGCCACATCAATAAAACGGAGTCACCTAGTGCAG”, the binding signal is 9160 fluorescence intensity (a.u.).

As to “AAATACGGAGAGAAGAAGGCTCACTAAGCGCGCTTACTATCGGAGTCACCTAGTGCAG”, the binding signal was 42500 fluorescence intensity (a.u.).

In the case of “TTTGTCTATAAATTTAGTCAAACTTGAAACAATTTGATTTCGGAGTCACCTAGTGCAG”, the binding signal is 14600 fluorescence intensity (a.u.).

On to “ATCTACTGATTTACAACCTCCTTAATTAACAAGCACGGGTCGGAGTCACCTAGTGCAG”, for which the binding signal was 24600 fluorescence intensity (a.u.).

As to “CCGGCCACCGCCCTCCCGCCGCACGGGCCACCGGCCACCGCGGAGTCACCTAGTGCAG”, the binding signal is 3460 fluorescence intensity (a.u.).

For the sequence “GAGTAGAGGTGGGAGGAAGCGGTGGTGTGGTGGGGTGGGGCGGAGTCACCTAGTGCAG”, the binding signal was 8310 fluorescence intensity (a.u.).

For “GCCCTGTTCCCTGCAGAGAATCATTATATACTCCCTCCAACGGAGTCACCTAGTGCAG”, the binding signal is 48100 fluorescence intensity (a.u.).

For the sequence “CCCACCACACACCCGGCCCCACATGTCATCCACCCATCCACGGAGTCACCTAGTGCAG”, the binding signal is 4500 fluorescence intensity (a.u.).

For the sequence “TTGAAATGTTTAAGTTGTTTTAAAATTATTCTATATATTTCGGAGTCACCTAGTGCAG”, the binding signal was 37800 fluorescence intensity (a.u.).

In the case of “CCTCCATCTATGTCCTGCTGTCCAACATCTACGCGGATGCCGGAGTCACCTAGTGCAG”, the binding signal is 3820 fluorescence intensity (a.u.).

Turning to “TCTCAACCCTCAGGTAATCTACTGCTGCGCGTGGTGAATCCGGAGTCACCTAGTGCAG”, the binding signal is 4080 fluorescence intensity (a.u.).

As to “GCAATCCCACGTTATCCATCACCCCACCGGGGAAGCCCAACGGAGTCACCTAGTGCAG”, the binding signal is 3310 fluorescence intensity (a.u.).
